According to PubChem BioAssay (NCI):
Compounds without any hit were thinned out: in the full panel of roughly 83,000, 20% have a hit.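 Method: cells in 96-well plates; compound added at one concentration; 48 h incubation; percent growth measured; values under 10 scored active.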 Activity calls are given as the source filed them.

Key:
Test in all cases: NCI-60 one-dose screen, 48 h (100 = growth as untreated, 0 = no growth, -100 = all killed)
Conditions in all cases: 10 µM unless noted
T-47D breast = system: T-47D breast
MDA-MB-435 melanoma = system: MDA-MB-435 melanoma
SW-620 colon = system: SW-620 colon
MCF7 breast = system: MCF7 breast
HCT-116 colon = system: HCT-116 colon
HCC-2998 colon = system: HCC-2998 colon
KM12 colon = system: KM12 colon
BT-549 breast = system: BT-549 breast

Measured: growth

CCc1c(C)c2ccc(OCC(=O)N=Nc3c(O)[nH]c4ccccc34)c(C)c2oc1=O
active: T-47D breast -53.3% | MDA-MB-435 melanoma 0.887% | SW-620 colon -29.2% | MCF7 breast -4.72% | HCT-116 colon -7.72% | HCC-2998 colon -2.02% | KM12 colon -23.4%

O=C(NC1CCN(Cc2ccccc2)CC1)c1cc(-c2cccnc2)nc2ccc(Cl)cc12
inactive: T-47D breast 45% | MDA-MB-435 melanoma 75% | SW-620 colon 27% | MCF7 breast 70.9% | HCT-116 colon 57.6% | HCC-2998 colon 64.9% | KM12 colon 39.2%

CC1(C)N=C(N)N=C(N)N1c1cccc(CCCCOc2ccccc2)c1
inactive: T-47D breast 37.7% | BT-549 breast 35.7% | SW-620 colon 12.6% | HCT-116 colon 11.3% | HCC-2998 colon 27.1% | KM12 colon 15.9%
active: MCF7 breast 1.62%

CCC(C)(C)c1ccc(OCCCCCCN2CCN(c3ccc(C)c(Cl)c3)CC2)cc1
inactive: T-47D breast 66.1% | BT-549 breast 79.5% | MDA-MB-435 melanoma 97.3% | MCF7 breast 88.4% | HCT-116 colon 62.3% | HCC-2998 colon 83.5% | KM12 colon 79.3%

Oc1ccc2ccccc2c1/C=N\Nc1ccccn1
active: T-47D breast 7.06% | MCF7 breast 2.43% | HCT-116 colon 1.72%
inactive: BT-549 breast 22.2% | MDA-MB-435 melanoma 25.1% | HCC-2998 colon 21% | KM12 colon 29.7%

O=C(Nc1ccc(-n2cc(-c3ccncc3)c(-c3ccc(Cl)c(O)c3)n2)cc1)c1ccc(Cl)c(Cl)c1
inactive: T-47D breast 71.9% | MDA-MB-435 melanoma 43.5% | SW-620 colon 11.2% | MCF7 breast 27.9% | HCT-116 colon 16.8% | HCC-2998 colon 10.1%
active: KM12 colon 0.115%

N#Cc1c2ncccc2c2nnc3cc(Cl)c(Cl)cc3n12
inactive: T-47D breast 60.4% | MDA-MB-435 melanoma 106% | SW-620 colon 78.7% | MCF7 breast 38.9% | HCT-116 colon 78.7% | HCC-2998 colon 75.6% | KM12 colon 89%

COC(=O)C(C)[C@H]1CC[C@@H]2[C@]1(C)CC=C1[C@]23C=C[C@]2(C[C@@H](OC(C)=O)CC[C@]12C)C(C(=O)OC)C3C(=O)OC (some centres undefined)
inactive: T-47D breast 78.2% | MDA-MB-435 melanoma 95.1% | SW-620 colon 102% | MCF7 breast 83.9% | HCT-116 colon 63.7% | HCC-2998 colon 91.4% | KM12 colon 92.5%

Cc1ccccc1-n1c(C)nc2cc(NC(=O)c3ccc(Cl)cc3)ccc2c1=O
inactive: T-47D breast 29% | MDA-MB-435 melanoma 43.7% | SW-620 colon 86% | MCF7 breast 57.8% | HCT-116 colon 74.8% | HCC-2998 colon 80.9% | KM12 colon 76.6%

CC(=O)N1CCN(CCNC(=O)n2cc(-c3ccncc3)c(-c3cc(O)cc(Cl)c3)n2)CC1
inactive: T-47D breast 100% | MDA-MB-435 melanoma 49.3% | SW-620 colon 76.8% | MCF7 breast 93.4% | HCT-116 colon 43.6% | HCC-2998 colon 122% | KM12 colon 91.3%

CCN(CC)C(=O)C1(C)CCCC2(C)c3cc(OC(C)=O)ccc3CCC12 (centres undefined)
inactive: T-47D breast 71.7% | MDA-MB-435 melanoma 72.9% | SW-620 colon 89.1% | MCF7 breast 87.9% | HCT-116 colon 84.9% | HCC-2998 colon 109% | KM12 colon 82.2%

CCC1(CC)C(OC)NC(Br)=C(C#N)C1(C#N)C(N)=O (centres undefined)
inactive: T-47D breast 113% | MDA-MB-435 melanoma 107% | SW-620 colon 101% | MCF7 breast 110% | HCT-116 colon 110% | HCC-2998 colon 121% | KM12 colon 103%

COc1cc(/C(=C2/O[C@@H]([C@H]3COC(C)(C)O3)[C@H]3OC(C)(C)O[C@@H]23)c2ccc3c(c2)OCO3)cc(OC)c1OC
active: HCT-116 colon 9.6%
inactive: T-47D breast 55.9% | BT-549 breast 79.5% | MDA-MB-435 melanoma 73.3% | MCF7 breast 44.5% | KM12 colon 63.6%

COc1ccc(C(=O)NCCNc2nccc(-c3c(-c4ccc(F)cc4)nc4sccn34)n2)cc1
inactive: T-47D breast 58.2% | MDA-MB-435 melanoma 43.6% | SW-620 colon 52.3% | MCF7 breast 25.1% | HCT-116 colon 31.8% | HCC-2998 colon 97%

COc1cc(-c2nn(-c3ccc(NC(=O)Nc4cc(C(F)(F)F)cc(C(F)(F)F)c4)cc3)cc2-c2ccncc2)ccc1Cl
active: T-47D breast 8.74% | MDA-MB-435 melanoma 0.886% | MCF7 breast -4.41% | HCT-116 colon -11% | HCC-2998 colon -7.63% | KM12 colon 0.412%
inactive: SW-620 colon 13.9%

O=c1c2c(c3ccccc3n1-c1ccccc1)NC(=S)NC2c1ccccc1 (centres undefined)
inactive: T-47D breast 59.9% | MDA-MB-435 melanoma 111% | SW-620 colon 107% | MCF7 breast 42.3% | HCT-116 colon 96.1% | HCC-2998 colon 98.8% | KM12 colon 104%

C=CCNCCC#N
inactive: T-47D breast 96.3% | MDA-MB-435 melanoma 109% | SW-620 colon 110% | MCF7 breast 99.5% | HCT-116 colon 100% | HCC-2998 colon 116% | KM12 colon 115%

CCCCCCC(C)N(CC(C)(C)O)C(=O)c1ccc([N+](=O)[O-])cc1 (centres undefined)
inactive: T-47D breast 88.2% | BT-549 breast 99% | MDA-MB-435 melanoma 104% | MCF7 breast 97.6% | HCC-2998 colon 115% | KM12 colon 103%

C=C(C)C(C(=O)OCC)(C(=O)OCC)C(C)C
inactive: T-47D breast 124% | BT-549 breast 115% | SW-620 colon 107% | MCF7 breast 97.4% | HCT-116 colon 109% | HCC-2998 colon 119% | KM12 colon 106%

CC(=O)Nc1nc(C)c(C(=O)NNC(=O)Nc2ccccc2)s1
inactive: T-47D breast 91.1% | MDA-MB-435 melanoma 128% | SW-620 colon 100% | MCF7 breast 100% | HCT-116 colon 102% | HCC-2998 colon 104% | KM12 colon 98.6%

Cc1ccc(NC(=O)CCl)cc1Cl
inactive: T-47D breast 90.2% | MDA-MB-435 melanoma 90.9% | SW-620 colon 95.5% | MCF7 breast 87.5% | HCT-116 colon 106% | HCC-2998 colon 115% | KM12 colon 111%

CC(O)c1cc[cH-]c1.[Fe+2].c1cc[cH-]c1 (centres undefined)
inactive: T-47D breast 101% | MDA-MB-435 melanoma 104% | SW-620 colon 103% | MCF7 breast 103% | HCT-116 colon 94.1% | HCC-2998 colon 109% | KM12 colon 103%

CCCCCCCCCCCCCCCCCC1=NCCN1CS(=O)(=O)O
active: MDA-MB-435 melanoma -19.9%
inactive: T-47D breast 57.4% | BT-549 breast 93.5% | HCT-116 colon 44.2% | HCC-2998 colon 101% | KM12 colon 16.4%

O=c1c2c(c3ccccc3n1-c1ccccc1)NC(=S)NC2c1ccc(Cl)cc1 (centres undefined)
inactive: T-47D breast 67.4% | MDA-MB-435 melanoma 30.4% | SW-620 colon 57.1% | MCF7 breast 60% | HCT-116 colon 16.1% | HCC-2998 colon 35.7%

O=C(Nc1ccc(-n2cc(-c3ccncc3)c(-c3ccc(Cl)c(O)c3)n2)cc1)Nc1cc(C(F)(F)F)cc(C(F)(F)F)c1
active: MDA-MB-435 melanoma 6.62%
inactive: T-47D breast 23.8% | SW-620 colon 26.1% | MCF7 breast 11% | HCT-116 colon 10.5% | HCC-2998 colon 36.1%

O=C(CCl)c1ccc2c(c1)CCCC2
inactive: T-47D breast 87.9% | MDA-MB-435 melanoma 111% | SW-620 colon 82.6% | MCF7 breast 86.5% | HCT-116 colon 84.2% | HCC-2998 colon 111% | KM12 colon 107%

COc1cc2ncnc(Nc3ccc4c(cnn4C(=O)Nc4ccccc4)c3)c2cc1OC
inactive: T-47D breast 77.7% | BT-549 breast 83.4% | MDA-MB-435 melanoma 94.7% | MCF7 breast 60.4% | HCT-116 colon 95.8% | HCC-2998 colon 87.4% | KM12 colon 93.5%

Cn1c2c(cc(S(=O)(=O)c3ccccc3)c1=O)CCc1c-2cnn1-c1ccc(Cl)cc1
inactive: MDA-MB-435 melanoma 16.2% | SW-620 colon 56.7% | HCT-116 colon 53% | HCC-2998 colon 74.3% | KM12 colon 92.2%
active: T-47D breast -24.2% | MCF7 breast -27.7%

N#Cc1ccc(NC2c3ccccc3CC2O)cc1 (centres undefined)
inactive: T-47D breast 103% | BT-549 breast 99.2% | MDA-MB-435 melanoma 117% | MCF7 breast 95.8% | HCC-2998 colon 105% | KM12 colon 112%

CC(O)CCC(C)[N+](=O)[O-] (centres undefined)
inactive: T-47D breast 103% | BT-549 breast 106% | SW-620 colon 104% | MCF7 breast 101% | HCT-116 colon 109% | HCC-2998 colon 126% | KM12 colon 103%

COc1ccc(C(=O)N2N=C(c3ccc(Br)cc3)CC2c2cn(-c3ccccc3)nc2-c2ccccc2)cc1 (centres undefined)
inactive: T-47D breast 61.1% | MDA-MB-435 melanoma 48.6% | SW-620 colon 29.6% | MCF7 breast 33.8% | HCC-2998 colon 55.9% | KM12 colon 55.6%
active: HCT-116 colon -23.3%

COc1ccc(-c2nc(N)n(C(=S)Nc3ccccc3)n2)cc1
inactive: T-47D breast 84.8% | MDA-MB-435 melanoma 107% | SW-620 colon 99% | MCF7 breast 89.1% | HCT-116 colon 98.3% | HCC-2998 colon 107% | KM12 colon 95.5%

CC(C)CCCCCOC(=O)c1ccccc1SSc1ccccc1C(=O)OCCCCCC(C)C
inactive: T-47D breast 89.6% | MDA-MB-435 melanoma 107% | SW-620 colon 101% | MCF7 breast 93.6% | HCT-116 colon 98.5% | HCC-2998 colon 110% | KM12 colon 106%
